Screening results deposited in PubChem by National Center for Advancing Translational Sciences (NCATS).
D2 PAM-1 – positive allosteric modulators of human D2 dopamine receptor | P14416 | DiscoveRx D2 beta-arrestin cells, luminescence, 90 min; 100% = 57 uM dopamine signal | potentiation, % (concentration not given with the values) | 360,000 compounds, 0.23% hits; in the data active = potentiation above about 50%; inconclusive = mostly about 30% to 49%
Target sequence (P14416 whole entry, looked up): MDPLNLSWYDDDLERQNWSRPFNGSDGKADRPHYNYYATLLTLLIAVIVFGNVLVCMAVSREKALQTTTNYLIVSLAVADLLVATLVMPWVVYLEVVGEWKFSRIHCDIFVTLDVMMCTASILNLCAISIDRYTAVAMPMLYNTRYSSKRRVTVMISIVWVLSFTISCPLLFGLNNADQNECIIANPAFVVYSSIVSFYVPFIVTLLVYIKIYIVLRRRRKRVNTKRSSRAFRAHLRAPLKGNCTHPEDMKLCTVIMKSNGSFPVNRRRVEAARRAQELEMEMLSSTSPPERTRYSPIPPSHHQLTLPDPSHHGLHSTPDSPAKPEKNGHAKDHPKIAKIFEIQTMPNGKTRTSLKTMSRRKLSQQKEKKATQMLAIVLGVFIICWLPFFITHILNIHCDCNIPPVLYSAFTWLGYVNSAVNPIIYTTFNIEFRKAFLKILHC
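PathHunter D2 cells, attached overnight at 37 deg C, received compound in DMSO plus dopamine at EC20 (50 nM final) for 90 min at 37 deg C. Beta-arrestin recruitment was read as luminescence after 1 h with detection reagent at ambient temperature.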
D2 ag-1 – human D2 receptor agonism in beta-arrestin assay; DiscoveRx PathHunter D2 beta-arrestin, luminescence, 90 min; 100% = 57 uM dopamine signal; activation, % (concentration not given with the values); 360,000 compounds, 0.084% hits; in the data active = activation above about 40%; inconclusive = between about 15% and that limit
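DiscoveRx PathHunter D2 beta-arrestin cells (2,100/well) attached overnight, then compound-stimulated 90 min at 37 C in HBSS/10 mM HEPES/0.1% Tween-20 buffer; beta-galactosidase complementation read by luminescence after 1 h at ambient temperature. Dopamine 57 uM final (EC100) as control.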
D2 antagonist – antagonizes the human D2 dopamine receptor; P14416; HEK293 TREx D2 cells, calcium flux, dopamine EC80; inhibition, % at 10 µM; 340,000 compounds, 2% hits; AID 485344; in the data active = inhibition above about 30%; inactive = below that, where a call was filed; note: 0% is about no effect
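Tetracycline-induced HEK293 TREx cells expressing D2 receptor forced-coupled to calcium signalling, loaded with no-wash calcium dye. Compounds added and calcium flux read 180 s, then dopamine added at EC80 and read a further 180 s.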
D2 ag-2 – activates the human D2 dopamine receptor. activation, % at 2 µM. 340,000 compounds, 0.53% hits. P14416. HEK293 T-REx D2 cells, calcium flux agonist mode. AID 485358;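 active = activation over 3 SD above normal in the single-dose calcium agonist read, cut at about 30% in these data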; note: 0% is about no effect
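Agonism scored from kinetic calcium signal (1 read/sec, 180 s) following compound pin transfer, after a 10 s baseline. Cells: HEK293 Trex line expressing inducible D2 receptor coupled to calcium, dye-loaded after overnight culture at 30 C.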
D2 PAM-2 – D2 dopamine receptor (human) potentiation; P14416; potentiation, % at 10 µM; HEK293 T-REx D2, calcium flux, EC20 dopamine potentiation; 340,000 compounds, 0.34% hits;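 active = potentiation over 3 SD above the plate norm, cut at about 30% in these data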; note: 0% is about no effect
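Calcium flux readout, no-wash dye, 1 read/s. Inducible HEK293 Trex D2 line, overnight 30 C. Compound alone 180 s (agonist flags), then EC20 dopamine, another 180 s to score potentiation.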
* = called active by the depositor. Hits are enriched below; roughly 2.4% of the tested compounds scored in any of these assays.

Screening COC(=O)c1ccc(CN2CCN(Cc3ccccc3)CC2)cc1 returned D2 PAM-1 -12, D2 ag-1 -1, D2 antagonist -5, D2 ag-2 0 and D2 PAM-2 -19.
Screening O=C(CCc1nc(C2=CCN(Cc3cccc(Cl)c3)CC2)no1)Nc1ccccc1F returned D2 ag-2 1 and D2 PAM-2 4.
For Cc1ccc(-n2c(/C=C/c3ccc(Br)s3)nc3ccccc3c2=O)cc1C the results were D2 ag-2 0 and D2 PAM-2 -3.
`CN1CCc2cc(O)cc3c2[C@H]1Cc1ccc(O)c(O)c1-3` gave D2 PAM-1 101* and D2 ag-1 106*.
Screening CC(C)OCC(O)CN1CC2C[C@@H](C1)Cn1c2cccc1=O (some centres undefined) returned D2 PAM-1 4, D2 ag-1 7, D2 antagonist 42*, D2 ag-2 23 and D2 PAM-2 -14.
Screening NC(=O)c1ccc(NC(=O)c2cccn(Cc3ccccc3)c2=O)cc1 returned D2 ag-2 2 and D2 PAM-2 -5.
`Cc1ccc(C2SCC(=O)Nc3c2c(=O)[nH]n3C2CCOC(C)(C)C2)cc1` (centres undefined) gave D2 PAM-1 -21, D2 ag-1 -3, D2 antagonist 37*, D2 ag-2 -1 and D2 PAM-2 3.
For CC(C)c1ccc(OCC(=O)N2CCN(CCc3ccncc3)CC2)cc1 the results were D2 ag-2 1 and D2 PAM-2 4.
CCOc1ccc(NC(=O)c2c(O)[nH]c(=O)[nH]c2=O)cc1 was read as D2 PAM-1 11 and D2 ag-1 2.
For Cc1cccc(C)c1NC1=NCCCS1 the results were D2 PAM-1 4, D2 ag-1 -7, D2 antagonist -9, D2 ag-2 1 and D2 PAM-2 -17.
`CCCCCCNC(=O)N[C@H](Cc1ccc(O)cc1)C(=O)NCCC[C@H]1CN2C(=NC[C@H]2CCC)N1CC1CCC1` gave D2 antagonist 34*, D2 ag-2 1 and D2 PAM-2 7.
`COc1cccc(CN2CCN(c3ccc(F)cc3)CC2)c1OC` gave D2 PAM-1 -28 and D2 ag-1 -1.
Screening CC(=O)NC1=C(N2CC2C)C(=O)C(NC(C)=O)=C(N2CC2C)C1=O (centres undefined) returned D2 PAM-1 95* and D2 ag-1 10.
COc1cc2occc2c2oc(=O)ccc12 was read as D2 PAM-1 -23, D2 ag-1 0, D2 antagonist 33*, D2 ag-2 -1 and D2 PAM-2 -1.
For Cc1cc(NCCN)nc2ccccc12 the results were D2 PAM-1 -20, D2 ag-1 -6, D2 antagonist 58*, D2 ag-2 3 and D2 PAM-2 -21.
For COC(=O)C1=CCCN(C)C1 the results were D2 PAM-1 2, D2 ag-1 1, D2 antagonist -7, D2 ag-2 31* and D2 PAM-2 -12.
For COc1ccc(-c2nc(CN3C(=O)CN=C(c4ccccc4)c4ccccc43)c(C)o2)cc1 the results were D2 PAM-2 -3.
`COc1ccc2c(c1OC)CN1CCc3cc4c(cc3C1C2)OCO4` (centres undefined) gave D2 PAM-1 -23, D2 ag-1 0, D2 antagonist 86*, D2 ag-2 0 and D2 PAM-2 -22.
Screening C/C=C(\C)C(=O)OC1C(C)=C2C(C1OC(=O)CCCCC)C(C)(OC(C)=O)CC(OC(=O)CCC)C1(O)C2OC(=O)C1(C)O (centres undefined) returned D2 antagonist 36*, D2 ag-2 66* and D2 PAM-2 -12.
Screening COc1ccc(OC)c(CCNCc2c(C(=O)O)c(C)n(Cc3ccc(F)cc3Cl)c2C)c1 returned D2 ag-2 0 and D2 PAM-2 -3.
For O=C(CCCN1CCC(n2c(=O)[nH]c3ccccc32)CC1)c1ccc(F)cc1 the results were D2 PAM-1 -27, D2 ag-1 1, D2 antagonist 77*, D2 ag-2 0 and D2 PAM-2 -14.
For Cc1ccc(NC(=O)CN2C(=O)CN=C(c3ccccc3)c3ccccc32)cc1Cl the results were D2 ag-2 0 and D2 PAM-2 -11.
`c1ccc(CNCCc2c[nH]c3ccccc23)cc1` gave D2 PAM-1 -4, D2 ag-1 5, D2 antagonist 61*, D2 ag-2 9 and D2 PAM-2 -31.
For CCCCN(Cc1ccccc1)C1CCN(CCc2ccccc2)CC1 the results were D2 PAM-1 -11, D2 ag-1 -5, D2 antagonist 56*, D2 ag-2 -1 and D2 PAM-2 -21.
Screening COc1ccc(F)cc1C(=O)C1CCCN(Cc2cnc(C)s2)C1 (centres undefined) returned D2 PAM-1 -5, D2 ag-1 -2, D2 antagonist 17, D2 ag-2 1 and D2 PAM-2 -18.
Screening CCNc1cc(N2CCNCC2)ccc1[N+](=O)[O-] returned D2 antagonist 35*, D2 ag-2 0 and D2 PAM-2 -8.
Screening CC[C@H]1C2C[C@H]3[C@@H]4N(C)c5ccccc5C45C[C@H](C2[C@H]5O)N3[C@@H]1O (some centres undefined) returned D2 PAM-1 -26, D2 ag-1 -2, D2 antagonist 36*, D2 ag-2 1 and D2 PAM-2 -10.
Screening COc1ccccc1OCC#CCN1CCCC(C)C1 (centres undefined) returned D2 PAM-1 4, D2 ag-1 -5, D2 antagonist 57*, D2 ag-2 0 and D2 PAM-2 -38.
Cc1ccc(NC(=O)N(Cc2ccc3c(c2)OCO3)C2CCN(Cc3ccccc3)CC2)cc1Cl was read as D2 ag-2 4.
`O=c1c2ccccc2nc(/C=C/c2ccccc2F)n1-c1cccc(O)c1` gave D2 PAM-2 2.
Screening COc1ccccc1N1CCN(Cc2ccc(SC)cc2)CC1 returned D2 PAM-1 -82, D2 ag-1 -3, D2 antagonist 79*, D2 ag-2 -1 and D2 PAM-2 -21.
Screening OCCN1C2CCC1CC(O)(c1ccc(F)cc1)C2 (centres undefined) returned D2 PAM-1 -39, D2 ag-1 -2, D2 antagonist 48*, D2 ag-2 1 and D2 PAM-2 -19.
For COC(=O)c1ccc(NC(=O)c2cccn(Cc3ccccc3C)c2=O)cc1 the results were D2 ag-2 1 and D2 PAM-2 -6.
CCOc1ccc(CN(CCc2ccc3c(c2)OCO3)Cc2cccc(OC)c2)cc1 was read as D2 PAM-2 -27.
CC1(C)CSC(Nc2ccc(F)c(Cl)c2)=N1 was read as D2 PAM-1 13, D2 ag-1 -1, D2 antagonist 12, D2 ag-2 0 and D2 PAM-2 32*.
Cc1cc(C)c(NC2=NCCCS2)c(C)c1 was read as D2 PAM-1 -22, D2 ag-1 1, D2 antagonist -21, D2 ag-2 0 and D2 PAM-2 50*.
